Assay outcomes (PubChem)
VACV Venus inh – inhibitors of vaccinia virus (Venus reporter). hit rate 0.46% among 330,000. Vaccinia virus Venus reporter expression, fluorescence. Potency, µM (highest dose often 36.5 µM), inactives show at the top dose activity change, negative = inhibition, actives largely listed as inhibitors. AID 720580; calls by dose curve; tested in A549 cells; further: nearly all actives have a fitted effect of over 30% in size
LASV entry inh – Lassa virus entry inhibition; hit rate 1.2% among 300,000; Lassa virus pseudotype entry inhibition, cell reporter; Potency, µM (highest dose often 37.9 µM), without a hit: at the top dose activity change, negative = inhibition, actives largely listed as inhibitors; calls by dose curve; tested in HEK293 cells; further: nearly all actives have a fitted effect of over 50% in size
VACV mCherry inh – inhibitors of vaccinia virus infection (mCherry reporter signal); AID 720579; Potency, µM (series often up to 36.5 µM), without a hit: top-dose activity change, negative = inhibition, actives largely listed as inhibitors; hit rate 0.63% among 310,000; Vaccinia virus mCherry reporter infection, fluorescence; calls by dose curve; tested in A549 cells; further: nearly all actives have a fitted effect of over 35% in size
MARV entry inh – blocks Marburg virus binding to or entry into cells. Marburg virus pseudotyped entry inhibition, cell reporter. Potency, µM (top dose mostly 37.8 µM), for inactives: at the top dose activity change, negative = inhibition, usual class: inhibitors. hit rate 1.8% among 300,000. AID 540276; calls by dose curve; tested in HEK293 cells
HCV inhibitor – inhibitors of hepatitis C virus infection; Huh7.5.1 HCVcc-Cre infection, luciferase reporter, 44 h; Potency, µM (top dose mostly 41.8 µM), for inactives: top-dose activity change, negative = inhibition, hits mostly inhibitors; hit rate 3.4% among 340,000; active means well fitted inhibition curve with a large enough effect; inconclusive means small, poorly fitted or top-dose-only effect, or another doubt; inactive means no such curve, though single readings can be large or run the other way
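Compounds are dispensed onto cells plated 4 h earlier at 1,000 per well, with HCVcc-Cre virus (about 0.5 moi) added next. Following 44 h of culture, luminescent signal is measured for 15 sec after 15 min with substrate at room temperature.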
Numbers without * were called inactive; i = inactive; ? = inconclusive; nt = not tested or not shown; [ ] = remark or other dose. Most compounds without a hit are left out; they make up all but 4.6% or so of the library. On the % scale 0 is the no-effect control and ±100 the full control effect; potency means the concentration at half of the fitted maximal effect.

SMILES	VACV Venus inh	LASV entry inh	VACV mCherry inh	MARV entry inh	HCV inhibitor
CSc1ccc(CCNC(=O)CN2C(=O)c3cccnc3Oc3ccc(Cl)cc32)cc1	-8.7%	?	i	nt	nt
CC(=O)c1c(C)n(CC(=O)NCc2ccc3c(c2)OCO3)c2ccccc12	-24.5%	-6.1%	-8.4%	-14.4%	10µM*
COc1cc(-c2cc(C)c3c(OC)ccc(OC)c3n2)cc2c1OCCN(C(=O)CCn1ccc(C)n1)C2	-1.6%	nt	-11.7%	nt	nt
CCCCCC1CC1C(=O)N/N=C/c1ccc(N(C)C)cc1 (stereo unspecified)	nt	0.461µM*	nt	13.5%	-8.3%
COc1ccc2[nH]c3c(NCCC4=CCCCC4)ncnc3c2c1	?	?	?	10µM*	2.82µM*
CCOC(=O)C1(CC2CC2)CCN(Cc2ccc(OC)cc2F)CC1	1.6%	?	-18.3%	10µM*	?
CCN1CCN(C(c2cccc(Cl)c2)c2c(O)cc(C)n(CCOC)c2=O)CC1 (stereo unspecified)	-6.4%	-10.1%[46.1 µM]	-8.6%	nt	nt
Nc1ncnc2c(C3OC(CO)C(O)C3O)c[nH]c12 (stereo unspecified)	0.251µM*	?	0.282µM*	?	?
O=C(Cc1sc(-c2ccccc2Cl)nc1-c1ccccc1)Nc1ccccc1	1.4%	?	nt	?	-4.6%
CCN(CC)CCOc1ccc(/C(=C(\Cl)c2ccccc2)c2ccccc2)cc1	?	nt	?	nt	11.2µM*
Cc1ccc(NC(=O)Cn2nnc(C(=O)NCc3ccccc3)c2N)cc1C	nt	1.7%	nt	-2.7%	20.2%
O=S(=O)(Nc1ccc(-c2nc3cccnc3s2)cc1)c1cccs1	-1.2%	nt	-9.7%	nt	?
O=C(N/N=C/c1ccccc1F)c1csc2c1CCCC2	-19.8%	11.2µM*	i	9.6%	18.2%
CC(C)(C)OC(=O)[C@H](Cc1ccccc1)NC(=O)c1[nH]cnc1C(=O)Nc1ccc(Cl)cc1	?	nt	?	nt	5.9%
CCOc1cc(/C=N/Nc2cccc(C(=O)O)c2)ccc1OC(=O)c1ccccc1	-6.8%	?	-11.6%	?	2.1%
CCC1Sc2ccc(S(=O)(=O)Nc3ccc(OC)c(OC)c3)cc2NC1=O (stereo unspecified)	-10.6%	?	-10.6%	?	10µM*
CC(=O)c1ccc(Oc2nc(-c3cccnc3)nc3ccccc23)cc1	-4.9%	-21.5%	-3.1%	-0.5%[46.1 µM]	11.2µM*
CC1CCCN(CCCNC(=O)c2ccc3c(c2)N(Cc2ccccc2F)C(=O)c2ccccc2S3(=O)=O)C1 (stereo unspecified)	-26.3%	-19.1%[46.1 µM]	?	?	10µM*
COc1ccc(N=C2NC(=O)/C(=C/C=C/c3ccccc3)S2)cc1	-11.7%	1µM*	-17.4%	-9.5%	?
Cc1c(CCO)sc[n+]1CC(=O)c1ccccc1	-10.3%	nt	-11.6%	nt	nt
O=C(O)c1nn(CCOc2c(Cl)cccc2Cl)c(=O)c2ccccc12	8.8%	?	11.2µM*	?	11.5%
CC(Oc1cccc(Cl)c1)C(=O)Nc1nc(-c2ccccn2)cs1 (stereo unspecified)	?	?	11.2µM*	?	6.31µM*
CCCC(=O)NC(c1ccc2c(c1)OCO2)c1cc(Cl)c2cccnc2c1O (stereo unspecified)	?	?	12.6µM*	?	1.12µM*
COc1ccc(N2CCC(CNC(=O)Nc3ccc(OC)cc3OC)C2)cc1 (stereo unspecified)	10µM*	-17.5%	-15.7%	7.2%	?
CCC(C)NC(=O)CCC(=O)Nc1ccc2nc(N3CCOCC3)cc(C)c2c1 (stereo unspecified)	-14.2%	?	-17.8%	-4.9%	-6.3%
SMILES	VACV Venus inh	LASV entry inh	VACV mCherry inh	MARV entry inh	HCV inhibitor
Cc1cccc(N2CCN(C(=O)c3cnn(-c4ccccc4)c3C3CCN(C(=O)OC(C)(C)C)CC3)CC2)c1C	-23.1%	?	-10.5%	nt	nt
COc1ccc(CCn2c(=N)c(C(=O)NCCN3CCOCC3)cc3c(=O)n4ccccc4nc32)cc1OC	0.2%	1.9%[46.1 µM]	-0.2%	?	18.4%
COc1ccc(N=C2NC(=O)/C(=C\C=C\c3ccccc3)S2)cc1	-9.7%	?	0.4%	-2.4%[46.1 µM]	-25.2%
CCOc1cc(CNCCO)cc(Br)c1OCc1ccc(Cl)cc1	?	?	?	?	12.6µM*
CCCC1=Nc2cc(C(=O)NC3CCCC3)ccc2Sc2ccc(C)cc21	-22.0%[7.34 µM]	?	-26.6%[7.34 µM]	?	nt
COc1ccc(/C=N/NC(=O)CSCC(=O)Nc2ccccc2)cc1	nt	nt	nt	nt	-0.4%
CCN(CC)S(=O)(=O)c1ccc2c(c1)N(CC(=O)Nc1c(C)cccc1C)C(=O)CO2	-18.1%	21.9%[46.1 µM]	-14.3%	12.2%[46.1 µM]	nt
COc1ccc(Cn2c(C(=O)O)c(CNCCc3ccccc3Cl)c3ccc(C)cc32)cc1	?	-26.6%[46.1 µM]	?	nt	nt
COc1cc(=O)n2c(c1C(=O)N(C)Cc1nonc1C)CCN(Cc1cc(C)c(C)cc1C)CC2	-23.3%	nt	-2.2%	nt	nt
Cc1cccc(N2CCN(S(=O)(=O)c3cc(C(=O)Nc4ccc(Oc5ccccc5)cc4)ccc3F)CC2)c1C	-25.5%	?	-27.2%	nt	nt
Cc1cccc(C)c1NC(=O)Cn1nnc(C(=O)Nc2c(C)cccc2C)c1N	-2.6%	8.6%[46.1 µM]	-8.0%	17.6%[46.1 µM]	nt
COc1ccccc1OCC(=O)Nc1ccc(S(=O)(=O)N(C)c2ccccc2)cc1	nt	nt	nt	nt	11.2µM*
Cc1cc(C)cc(N2C(=O)CSC23C(=O)N(CC(=O)NC2CCCCC2)c2ccccc23)c1 (stereo unspecified)	-15.4%	?	-15.2%	nt	nt
O=C(Nc1ccc(N2CCN(Cc3ccccc3F)CC2)cc1)c1ccc([N+](=O)[O-])o1	?	-13.2%	3.98µM*	?	?
COc1ccc(C2=NN(CN3C(=O)C(=O)c4ccccc43)C(c3ccc(C)cc3)C2)cc1 (stereo unspecified)	nt	-8.6%	nt	-9.3%	-22.7%
Cn1ccc2cc3c(cc21)CCN3C(=O)Nc1cccnc1	-8.0%	?	i	?	?
O=C(Cc1ccc(Br)cc1)NC1CCN(Cc2ccccc2)CC1	-2.8%	nt	4.7%	?	10µM*
Cc1nn(C)c(C)c1NC(=O)CC12CC3CC(CC(C3)C1)C2	-22.9%	nt	-7.4%	nt	-8.9%
Cc1ccc(C(=O)NNc2c3ccccc3nc3ccccc23)cc1	?	-12.6%[46.1 µM]	-17.7%	?	11.2µM*
O=C(NCc1cccnc1)c1cc(Sc2ccc(F)cc2F)nc2ccccc12	-24.4%	?	-19.2%	11.2µM*	10µM*
COc1ccc2c(c1)CO[C@H]([C@H](O)CO)[C@H]2C=CC#Cc1ccc(C(C)(C)C)cc1	nt	nt	nt	-9.0%[14.2 µM]	nt
Clc1ccccc1-c1nnc2n1-c1ccccc1SC2	-12.4%	4.3%	i	-8.4%[46.1 µM]	-6.1%
Cn1cc(CNC2CCN(c3cccc(NC(=O)c4cccnc4)c3)CC2)cn1	-2.0%	nt	-9.5%	nt	nt
Cc1cc(C)cc(OCC(=O)Nc2ccc(S(=O)(=O)Nc3onc(C)c3C)cc2)c1	-3.8%	?	1.9%	nt	nt
O=C(Cc1ccc(S(=O)(=O)N2CCOCC2)s1)Nc1cc(C(F)(F)F)cc(C(F)(F)F)c1	nt	nt	nt	nt	11.2µM*
COc1ccc2c(CNCc3cccs3)c(C(=O)O)n(Cc3ccccc3C)c2c1	-15.5%	4.6%[46.1 µM]	i	nt	nt
N#Cc1nc(COc2cccc(Cl)c2)oc1NCCc1ccccc1	-7.2%	1.8%[46.1 µM]	-2.1%	-7.9%[46.1 µM]	nt
